hgDAF12 agonist = agonists of H. glycines DAF-12 nuclear receptor. AID 687014. activation, % at 6.8 µM. 1.8% of 370,000 active. HEK293 GAL4-hgDAF12 UAS-luciferase reporter, agonist luminescence; normalized to butyrate control;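 active = activation above a cutoff set at the mean of all screened compounds plus 3 SD, cut at about 10% in these data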;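 also: 0% = DMSO wells and 100% = sodium butyrate wells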
ssDAF-12 act = S. stercoralis DAF-12 activation, primary screen | HEK293 ssDAF-12/GRIP1 lit1-tk-luc reporter, luminescence; % of 3 µM dafachronic acid response | activation, % at 6.8 µM | 1% of 370,000 active | AID 652126;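 active = activation above the mean over all tested compounds plus 3 SD, cut at about 0.9% in these data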;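 also: 0% = DMSO-only wells and 100% = 3 µM delta7-dafachronic acid wells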
DAX1 inh-1 = inhibits human nuclear receptor DAX1; P51843; HEK293 Gal4-DAX1 luciferase reporter, luminescence; inhibition, % at 6.75 µM; 0.99% of 340,000 active; AID 504766;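 active = inhibition above the mean over all tested compounds plus 3 SD, cut at about 4.2% in these data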;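 also: 0% = DAX1-transfected cells with DMSO and 100% = empty-vector control cells with DMSO; inhibition shows as a rise in luminescence from relieved DAX1 repression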
Target sequence (P51843 207-470 limits assumed): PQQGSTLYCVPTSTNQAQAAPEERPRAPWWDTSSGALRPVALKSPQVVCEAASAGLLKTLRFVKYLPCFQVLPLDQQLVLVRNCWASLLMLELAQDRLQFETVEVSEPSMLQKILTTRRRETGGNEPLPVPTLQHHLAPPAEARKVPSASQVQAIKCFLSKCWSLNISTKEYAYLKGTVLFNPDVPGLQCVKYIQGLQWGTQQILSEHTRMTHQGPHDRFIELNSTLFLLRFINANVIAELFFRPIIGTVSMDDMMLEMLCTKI
hcDAF-12 act = activators of H. contortus DAF-12 nuclear receptor; activation, % at 6.8 µM; AID 652067; 1.4% of 370,000 active; HEK293 hcDAF-12 lit1-tk-luc reporter, luminescence; 0% DMSO, 100% Δ7-dafachronic acid;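 active = activation above the mean of all tested compounds plus 3 SD, cut at about 5.5% in these data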;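 also: 100% = response to 3 µM Δ7-dafachronic acid high control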
DAX1 inh-2 = DAX1 (NR0B1) inhibition, primary screen. inhibition, % at 6.8 µM. 1.1% of 370,000 active. HEK293T StAR-luciferase reporter, SF-1/DAX-1 repression relief. AID 652010;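 active = inhibition above the mean over all tested compounds plus 3 SD, cut at about 3.6% in these data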;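 also: 0% = DAX-1 cells with DMSO and 100% = cells lacking DAX-1 with DMSO; higher inhibition means more luminescence from relief of DAX-1 repression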
DAX1 conf = NR0B1 (human) inhibition, confirmation; 87% of 2,400 active; HEK293T StAR-promoter luciferase reporter, SF-1/DAX-1 repression; shares compounds with DAX1 inh-2; AID 652134; inhibition, % at 6.8 µM;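 active = inhibition above the average of every tested compound plus 3 SD, cut at about 3.8% in these data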;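 also: 0% = DAX-1 cells with DMSO and 100% = no DAX-1 control cells with DMSO; active compounds raise luminescence by relieving repression of the StAR reporter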
Target sequence (P51843 whole entry, looked up): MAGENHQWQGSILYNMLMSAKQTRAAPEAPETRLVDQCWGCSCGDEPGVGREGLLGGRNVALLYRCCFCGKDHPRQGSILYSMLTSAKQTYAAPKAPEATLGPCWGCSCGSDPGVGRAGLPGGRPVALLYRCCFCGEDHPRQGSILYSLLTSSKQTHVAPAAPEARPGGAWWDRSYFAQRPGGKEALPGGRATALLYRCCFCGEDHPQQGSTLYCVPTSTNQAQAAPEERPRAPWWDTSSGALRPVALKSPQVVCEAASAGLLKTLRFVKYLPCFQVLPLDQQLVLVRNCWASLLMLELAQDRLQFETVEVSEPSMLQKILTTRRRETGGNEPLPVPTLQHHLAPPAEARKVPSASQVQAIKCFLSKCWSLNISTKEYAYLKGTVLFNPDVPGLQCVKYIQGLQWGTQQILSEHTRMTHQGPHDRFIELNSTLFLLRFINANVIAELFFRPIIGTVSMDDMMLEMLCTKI
SF1 AF2mut Luc = nonselective inhibitor or artifact in SF-1 mutant DAX1 counter-screen; shares compounds with DAX1 inh-2; AID 652136; HEK293 StAR-luciferase, SF-1 AF2 mutant, luminescence; inhibition, % at 6.8 µM; 78% of 2,400 active;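 active = inhibition above the mean of all tested compounds plus 3 SD, cut at about 3% in these data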;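 also: 0% = DAX-1 transfected cells with DMSO and 100% = cells without DAX-1 with DMSO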
* marks the source's active call; other numbers are inactive results; . = no result shown. Shown are actives, neighbours in structure and some others; about 4.1% of the full set was active somewhere.

SMILES	hgDAF12 agonist	ssDAF-12 act	DAX1 inh-1	hcDAF-12 act	DAX1 inh-2	DAX1 conf	SF1 AF2mut Luc
O=C(Nc1ccccc1)c1ccc(NC(=O)C2CC2)cc1	5.2	-0.7	0.4	0.2	6.5*	7.7*	5.2*
Cc1ccc(NC(=O)CSc2ccc(S(=O)(=O)N3CCCC3)cn2)cc1F	-2.3	-0.8	0.5	-1.2	5.9*	-4.5	0.1
CC(=O)c1cc(F)ccc1OCC(=O)Nc1ccc2c(c1)OCO2	10.7*	1.0*	1.4	4.1	10.8*	12.0*	6.3*
COc1cc2c(cc1NC(=O)CSc1nnc(-c3cccc(Cl)c3)n1Cc1ccco1)oc1ccccc12	-0.1	-1.3	.	0.0	-0.1	.	.
COC(=O)C1=CN(c2ccc(C(C)(C)C)cc2)C(N)=C(C#N)C1c1cccc2ccccc12 (configuration not stated)	-6.3	-1.0	.	1.1	5.2*	-0.6	-1.1
CCC[C@H]1[C@@H](NCc2cccs2)CC[C@@]23CCCN2C(=O)CCC[C@@H]13	-2.5	-0.9	.	-1.7	.	.	.
ClCCn1cnc2c(SCc3ccccc3)ncnc21	-1.6	-1.3	-3.8	1.2	7.5*	-1.1	-5.9
Cc1c(C(=O)O)sc2nc(-c3cccs3)cc(C(F)(F)F)c12	2.3	-0.3	0.7	0.7	-0.3	.	.
CC(=O)c1c(C)[nH]c(C(=O)Nc2ccc(C)c(C)c2)c1C	8.8	0.2	1.9	0.7	4.6*	10.4*	7.4*
O=C(NCc1ccncc1)c1ccc2nc(Cc3ccccc3F)oc2c1	-2.0	-1.7	-0.5	-0.7	-3.4	.	.
Cc1ccc(C)c(N2CCN(C(=O)CCc3nc(-c4cccc(Cl)c4)no3)CC2)c1	10.0	0.7	1.8	4.1	5.1*	5.8*	3.6*
CN(CCO)c1cccc2c1S(=O)(=O)N(Cc1cn(Cc3cccc(C(F)(F)F)c3)nn1)Cc1ccccc1O2	1.4	-0.1	.	0.6	-0.3	.	.
COc1cc(OC)cc(C(=O)Nc2ccc3nc4n(c(=O)c3c2)CCCCC4)c1	1.1	-1.4	-0.4	-1.5	6.0*	3.2	2.3
COc1ccc(NC(=O)c2noc3c2CCC3)cc1	13.1*	0.5	0.6	5.0	4.9*	13.3*	6.0*
Fc1cccc(F)c1CSc1nc2ccccc2[nH]1	11.8*	0.5	2.1	4.5	5.1*	16.0*	7.8*
O=C(NCCCN1CCOCC1)c1ccc2ccccc2c1	3.5	-0.2	1.7	-1.9	0.8	.	.
COC(=O)c1nc(NC(=S)NC(=O)c2cccs2)sc1C	5.3	0.1	0.3	3.9	1.2	.	.
O=C(O)c1ccc(N/N=C/c2ccc(-c3ccc(Cl)cc3Cl)o2)cc1	0.3	-1.3	-2.6	0.9	5.1*	14.5*	5.6*
Brc1ccccc1Cn1nnc(-c2ccc(N3CCOCC3)cc2)n1	6.1	-1.0	.	-2.3	-0.8	.	.
COc1ccc(C(=O)c2nc3c(n2O)CCCCC3)cc1	1.2	-1.2	-0.2	-1.2	0.2	.	.
CCOc1cccc(C(=O)Nc2nnc(-c3ccco3)s2)c1	11.5*	0.7	-1.4	4.6	5.0*	15.0*	5.1*
Fc1ccc(-c2n[nH]c(=S)n2N=Cc2ccc(-c3ccccc3)cc2)cc1	2.0	0.1	.	0.1	-1.0	.	.
COc1ccccc1Cc1c(-c2ccc(C)cc2)nc2c3ccccc3ccn12	0.2	0.5	.	1.0	-0.4	.	.
CCCOc1ccc(C(=O)Nc2ccc3c(c2)OCO3)cc1	7.5	-0.3	1.2	1.6	10.5*	9.6*	4.9*
CCCCCC/C(C)=C1/SC(=S)NC1=O	3.6	-1.1	1.3	-1.1	1.1	.	.
SMILES	hgDAF12 agonist	ssDAF-12 act	DAX1 inh-1	hcDAF-12 act	DAX1 inh-2	DAX1 conf	SF1 AF2mut Luc
COc1ccc(/C=N/NC(=O)c2cc(C34CC5CC(CC(C5)C3)C4)[nH]n2)cc1OC	-2.1	-1.7	-1.1	-2.0	0.2	.	.
Nc1ccc(-c2nc3ccccc3[nH]2)cc1	10.6*	-0.8	3.1	3.1	5.2*	9.9*	6.8*
Cc1ccc(Cc2c(-c3ccc(F)cc3)nc3ccc(Cl)cn23)cc1	3.0	0.6	2.8	1.4	1.7	.	.
CCOC(=O)c1cn(Cc2ccc(Br)cc2)nn1	0.4	-1.6	2.2	-2.6	-0.2	.	.
CCOc1ccc(Cn2nnc(C(=O)NCCc3ccc(Cl)cc3)c2N)cc1	-0.3	-0.5	2.0	-1.9	-0.8	.	.
O=C(O)c1ccc(N/N=C/c2ccc(-c3cccc(Cl)c3)o2)cc1	15.7*	1.0*	7.2*	5.5	6.2*	12.8*	7.6*
O=S1(=O)c2ccccc2-c2c(nnn2Cc2ccccc2)CN1C1CC1	-1.6	-1.0	.	1.8	-0.3	.	.
C=CC[C@@H]1NN2C(=O)[C@@H](CCCC)[C@@H]3c4cc5ccccc5cc4C=NN3[C@@H]2c2cc3ccccc3cc21	3.0	-0.5	.	1.7	-0.4	.	.
Cc1ccc(OCC(=O)Nc2ccc3c(c2)OCO3)c(C)c1	13.0*	-0.8	0.8	3.5	6.5*	7.2*	5.7*
CCCCNC(=O)C[C@@H]1C(=O)N(CCc2ccc(Cl)cc2)/C2=C/CCCCC[C@@]21C(=O)OCC	0.7	-1.6	.	0.3	-0.2	.	.
COc1ccc(N=C2NN=C(c3c(C)[nH]c4ccccc34)CS2)cc1	4.6	-0.9	-3.3	2.5	-2.5	.	.
COc1ccc2sc(NC(=O)c3ccco3)nc2c1	10.3	-0.3	-2.1	4.3	6.2*	10.1*	2.6
O=C1/C(=C/c2cccs2)CCC/C1=C\c1cccs1	12.4*	0.3	3.6	6.2*	6.8*	13.3*	10.6*
C#CCNC(=O)C[C@H]1C[C@@]2(C(=O)OC)C(=C[C@H](C3CCCC3)O[C@@H]2C)N(CCC2=CCCCC2)C1=O	0.6	-1.4	.	-1.5	0.6	.	.
O=C(NC1CCCC1)c1cc2cc(Br)ccc2o1	10.2	-0.6	2.5	1.6	7.0*	7.8*	4.1*
COc1cccc(N2CCN(CC(=O)NCc3ccco3)CC2)c1	-2.1	-0.6	.	-0.6	0.0	.	.
O=C(/C=C/c1ccco1)Nc1ccccc1C(=O)O	13.2*	0.2	.	4.2	4.6*	9.3*	5.7*
COc1c(OC(C)=O)ccc(/C=C/c2ccc3ccccc3n2)c1[N+](=O)[O-]	8.9	0.2	2.5	3.6	5.1*	11.8*	6.2*
O=C(N[C@@H](Cc1cccnc1)C(=O)N1CCC[C@H]1C(=O)NCc1ccccc1)c1ccc(Cl)c(Cl)c1	3.8	-0.6	.	0.0	0.9	.	.
Cc1ccc2cc3cc(C(=O)NC4CCCCC4)oc3nc2c1	1.1	-0.9	0.0	-0.9	5.5*	0.9	0.3
S=C(Nc1ccccc1)Nc1ccc(Br)cn1	0.9	-1.1	-1.4	-2.5	-0.5	.	.
Cc1ccc2nc(SCC(=O)c3ccccc3)nc(=O)n2c1	12.3*	0.1	2.5	3.9	8.3*	9.2*	5.3*
COC(=O)[C@]12C[C@H](CC(=O)NCc3ccc(OC)c(OC)c3)C(=O)N(Cc3ccc4c(c3)OCO4)C1=C[C@H](COCc1ccccc1)O[C@@H]2C	-1.9	-0.8	.	-1.0	-1.4	.	.
